This excerpt belongs to a sample that is enriched for the strongest signals.
Assays:
Experiment in all cases: glycan array binding signal (z-score within array); higher = stronger binding
Conditions in all cases: glycan notation: IUPAC condensed, linker removed
[1] = molecular target: Fuc(a1-2)Gal(b1-3)GlcNAc(b1-2)Man(a1-3)[Fuc(a1-2)Gal(b1-3)GlcNAc(b1-2)Man(a1-6)]Man(b1-4)GlcNAc(b1-4)GlcNAc
How it was run: (§1)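 Glycan array binding is given as a within-array Z-score, which can be read as non-binding when negative. The arrays, 3228 of them, came from the Consortium for Functional Glycomics database and were retained only where the protein sequence was available. Z-scores were averaged across arrays of the same protein sequence at different concentrations or buffers and across linkers.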

[2] = molecular target: Fuc(a1-2)Gal(b1-3)[Fuc(a1-4)]GlcNAc
How it was run: as §1

[3] = molecular target: Fuc(a1-2)Gal(b1-4)GlcNAc(b1-2)Man
How it was run: as §1

[4] = molecular target: Fuc(a1-2)Gal(b1-4)[Fuc(a1-3)]GlcNAc(b1-3)[Neu5Ac(a2-6)Gal(b1-4)GlcNAc(b1-6)]Gal(b1-4)Glc
How it was run: as §1

[5] = molecular target: Fuc(a1-3)[Gal(b1-4)]GlcNAc(b1-3)GalNAc
How it was run: as §1

[6] = molecular target: Fuc(a1-3)[Gal3S(b1-4)]GlcNAc6S
How it was run: as §1

[7] = molecular target: Gal(a1-3)Gal(b1-3)GlcNAc
How it was run: as §1

[8] = molecular target: Gal(a1-3)Gal(b1-3)[Fuc(a1-4)]GlcNAc(b1-2)Man(a1-3)[Gal(a1-3)Gal(b1-3)[Fuc(a1-4)]GlcNAc(b1-2)Man(a1-6)]Man(b1-4)GlcNAc(b1-4)GlcNAc
How it was run: as §1

[9] = molecular target: Gal(a1-3)GalNAc
How it was run: as §1

[10] = molecular target: Gal(a1-4)Gal(b1-4)Glc
How it was run: as §1

[11] = molecular target: Gal(b1-3)Gal(b1-4)GlcNAc
How it was run: as §1

[12] = molecular target: Gal(b1-3)GlcNAc(b1-3)Gal(b1-4)[Fuc(a1-3)]GlcNAc(b1-6)[Gal(b1-3)GlcNAc(b1-3)]Gal(b1-4)Glc
How it was run: as §1

[13] = molecular target: Gal(b1-3)[Fuc(a1-4)]GlcNAc(b1-3)Gal(b1-3)[Fuc(a1-4)]GlcNAc
How it was run: as §1

[14] = molecular target: Gal(b1-4)GlcNAc(b1-2)Man(a1-6)[GlcNAc(b1-2)Man(a1-3)]Man(b1-4)GlcNAc(b1-4)GlcNAc
How it was run: as §1

[15] = molecular target: Gal(b1-4)GlcNAc(b1-3)Gal(b1-4)GlcNAc
How it was run: as §1

[16] = molecular target: Gal(b1-4)GlcNAc(b1-3)Gal(b1-4)GlcNAc(b1-2)[Gal(b1-4)GlcNAc(b1-3)Gal(b1-4)GlcNAc(b1-6)]Man(a1-6)[Gal(b1-4)GlcNAc(b1-3)Gal(b1-4)GlcNAc(b1-2)Man(a1-3)]Man(b1-4)GlcNAc(b1-4)GlcNAc
How it was run: as §1

[17] = molecular target: Gal(b1-4)GlcNAc(b1-3)Gal(b1-4)GlcNAc(b1-2)[Gal(b1-4)GlcNAc(b1-3)Gal(b1-4)GlcNAc(b1-6)]Man(a1-6)[Gal(b1-4)GlcNAc(b1-3)Gal(b1-4)GlcNAc(b1-2)Man(a1-3)]Man(b1-4)GlcNAc(b1-4)[Fuc(a1-6)]GlcNAc
How it was run: as §1

[18] = molecular target: Gal(b1-4)GlcNAc(b1-3)Gal(b1-4)GlcNAc(b1-3)Gal(b1-4)GlcNAc(b1-2)Man(a1-3)[Gal(b1-4)GlcNAc(b1-3)Gal(b1-4)GlcNAc(b1-3)Gal(b1-4)GlcNAc(b1-2)Man(a1-6)]Man(b1-4)GlcNAc(b1-4)[Fuc(a1-6)]GlcNAc
How it was run: as §1

[19] = molecular target: Gal(b1-4)GlcNAc(b1-3)Gal(b1-4)GlcNAc(b1-3)Gal(b1-4)GlcNAc(b1-3)Gal(b1-4)GlcNAc(b1-3)Gal(b1-4)GlcNAc(b1-2)Man(a1-3)[Gal(b1-4)GlcNAc(b1-3)Gal(b1-4)GlcNAc(b1-3)Gal(b1-4)GlcNAc(b1-3)Gal(b1-4)GlcNAc(b1-3)Gal(b1-4)GlcNAc(b1-2)Man(a1-6)]Man(b1-4)GlcNAc(b1-4)GlcNAc
How it was run: as §1

[20] = molecular target: Gal(b1-4)GlcNAc(b1-3)Gal(b1-4)GlcNAc(b1-3)[Gal(b1-4)GlcNAc(b1-3)Gal(b1-4)GlcNAc(b1-6)]GalNAc
How it was run: as §1

[21] = molecular target: Gal(b1-4)GlcNAc(b1-3)[Fuc(a1-3)GlcNAc(b1-6)]Gal(b1-4)Glc
How it was run: as §1

[22] = molecular target: Gal(b1-4)GlcNAc(b1-6)[Gal(b1-3)]GalNAc
How it was run: as §1

[23] = molecular target: Gal3S(b1-3)GlcNAc
How it was run: as §1

[24] = molecular target: Gal3S(b1-3)[Fuc(a1-4)]GlcNAc
How it was run: as §1

[25] = molecular target: Gal3S(b1-4)[Fuc(a1-3)]Glc6S
How it was run: as §1

[26] = molecular target: Gal3S(b1-4)[Fuc(a1-3)]GlcNAc6S
How it was run: as §1

[27] = molecular target: Gal3S6S(b1-4)GlcNAc6S
How it was run: as §1

[28] = molecular target: Gal6P(b1-4)GlcNAc
How it was run: as §1

[29] = molecular target: Gal6S(b1-3)GlcNAc6S
How it was run: as §1

[30] = molecular target: Gal6S(b1-4)Glc6S
How it was run: as §1

B1: EULS2 M2 (Oryza sativa) (protein)
chain: MVYCRANPNYAMTARNGAVVLAPANPKDEYQHWIKDMRWSTSIKDEEGYPAFALVNKATGQAIKHSLGQSHPVRLVPYNPEVMDESVLWTESRDVGNGFRCIRMVNNIYLNFDAFHGDKYHGGVRDGTDIVLWKLCEGDSQRWKIQPYYILEQKLISEEDLNSAVDHHHHHH
[1]
  glycan array binding signal (z-score): 2.57
[2]
  glycan array binding signal (z-score): 0.051
[3]
  glycan array binding signal (z-score): -0.221
[4]
  glycan array binding signal (z-score): -0.288
[5]
  glycan array binding signal (z-score): -0.239
[6]
  glycan array binding signal (z-score): 0.046
[7]
  glycan array binding signal (z-score): 6.13
[8]
  glycan array binding signal (z-score): 0.228
[9]
  glycan array binding signal (z-score): -0.346
[10]
  glycan array binding signal (z-score): -0.552
[11]
  glycan array binding signal (z-score): -0.911
[12]
  glycan array binding signal (z-score): -0.897
[13]
  glycan array binding signal (z-score): -0.418
[14]
  glycan array binding signal (z-score): -0.086
[15]
  glycan array binding signal (z-score): 0.298
[16]
  glycan array binding signal (z-score): 1.3
[17]
  glycan array binding signal (z-score): 0.142
[18]
  glycan array binding signal (z-score): -0.152
[19]
  glycan array binding signal (z-score): 2.79
[20]
  glycan array binding signal (z-score): -0.129
[21]
  glycan array binding signal (z-score): -0.485
[22]
  glycan array binding signal (z-score): 0.142
[23]
  glycan array binding signal (z-score): -0.359
[24]
  glycan array binding signal (z-score): -0.012
[25]
  glycan array binding signal (z-score): 0.271
[26]
  glycan array binding signal (z-score): 3.8
[27]
  glycan array binding signal (z-score): 13.3
[28]
  glycan array binding signal (z-score): -0.418
[29]
  glycan array binding signal (z-score): 4.18
[30]
  glycan array binding signal (z-score): 4.74

From the supplement of paper PMC8728848
